Compound activity from PubChem.
PAFAH1B3 FP inh: PAFAH1B3 enzyme inhibitors, primary screen, biochemical, fluorescence polarization, human | Platelet-activating factor acetylhydrolase IB subunit alpha1 (Homo sapiens), Q15102 | 340,000 compounds, 0.28% hits | recombinant PAFAH1B3, FP-rhodamine probe | inhibition, % at 3.39 µM;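 active = inhibition above the screen-wide average of all tested compounds plus 3 SD, cut at about 25% in these data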;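 note: 0% = enzyme with DMSO only and 100% = wells lacking PAFAH1B3 protein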
TCR CD3 inh: inhibitors of human TCR-CD3 interaction, primary screen, biochemical, fluorescence, TAMRA-labeled TCR probe | AID 651800, 2012 | 360,000 compounds, 0.37% hits | inhibition, % at 9.4 µM | T-cell receptor (TCR);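 note: recombinant mutant TCR 2C K166C tagged with TAMRA read by polarization; 0% = receptor in buffer alone and 100% = receptor with positive control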
PAFAH2 FP inh: PAFAH2 enzyme inhibitors, primary screen, biochemical, fluorescence polarization, human. 340,000 compounds, 0.99% hits. Platelet-activating factor acetylhydrolase 2, cytoplasmic (Homo sapiens), Q99487. recombinant PAFAH2, FP-rhodamine activity probe. inhibition, % at 3.39 µM;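 active = inhibition above the mean over all tested compounds plus 3 SD, cut at about 30% in these data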;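 note: inhibitors block probe labeling of enzyme so polarization drops; 0% = enzyme with DMSO and 100% = wells lacking PAFAH2 protein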
pPAFAH inh: pPAFAH enzyme inhibitors, primary screen, biochemical, fluorescence polarization, human. Platelet-activating factor acetylhydrolase (Homo sapiens), Q13093. AID 463082, 2010. 330,000 compounds, 1.5% hits. recombinant pPAFAH, FP-rhodamine probe fluorescence polarization. inhibition, % at 3.39 µM;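 active = inhibition above the mean inhibition across the screen plus 3 SD, cut at about 25% in these data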;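 note: inhibitors block binding of the rhodamine activity-based probe so polarization drops; 0% = enzyme with DMSO and 100% = wells lacking pPAFAH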
Target sequence (Q13093 whole entry, looked up): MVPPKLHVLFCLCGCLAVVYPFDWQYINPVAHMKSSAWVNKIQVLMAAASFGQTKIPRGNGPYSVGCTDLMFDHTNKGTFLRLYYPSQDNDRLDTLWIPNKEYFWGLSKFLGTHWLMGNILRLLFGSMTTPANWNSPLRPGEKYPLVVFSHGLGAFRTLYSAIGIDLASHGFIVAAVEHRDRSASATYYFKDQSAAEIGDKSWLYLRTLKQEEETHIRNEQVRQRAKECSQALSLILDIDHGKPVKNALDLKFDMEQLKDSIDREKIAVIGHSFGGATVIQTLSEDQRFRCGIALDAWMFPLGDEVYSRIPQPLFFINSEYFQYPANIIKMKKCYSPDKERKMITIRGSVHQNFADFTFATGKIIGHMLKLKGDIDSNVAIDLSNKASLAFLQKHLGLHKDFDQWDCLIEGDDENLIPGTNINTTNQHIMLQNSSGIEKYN
PAFAH1B2 FP inh: PAFAH1B2 enzyme inhibitors, primary screen, biochemical, fluorescence polarization, human; 340,000 compounds, 1.2% hits; Platelet-activating factor acetylhydrolase IB subunit alpha2 (Homo sapiens), P68402; recombinant PAFAH1B2, FP-rhodamine activity probe; inhibition, % at 3.39 µM;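 active = inhibition above the mean of all tested compounds plus 3 SD, cut at about 24% in these data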;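 note: 0% = enzyme with DMSO and 100% = wells lacking PAFAH1B2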
Target sequence (P68402 whole entry, looked up): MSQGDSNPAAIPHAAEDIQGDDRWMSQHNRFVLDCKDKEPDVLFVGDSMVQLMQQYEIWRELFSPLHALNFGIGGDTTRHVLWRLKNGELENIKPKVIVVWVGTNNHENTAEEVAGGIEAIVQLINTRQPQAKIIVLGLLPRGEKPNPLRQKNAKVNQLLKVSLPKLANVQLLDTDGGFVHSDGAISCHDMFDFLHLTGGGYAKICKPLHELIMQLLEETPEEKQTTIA
pPAFAH FP conf: pPAFAH (PLA2G7) enzyme inhibitors, confirmation, biochemical, fluorescence polarization, human | AID 463230, 2010 | shares compounds with pPAFAH inh | recombinant pPAFAH, FP-Rh probe fluorescence polarization | inhibition, % at 3.39 µM | 2,300 compounds, 72% hits;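 active = mean inhibition of the triplicate above the hit cutoff set for the earlier primary screen, cut at about 25% in these data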;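 note: 0% = enzyme with DMSO and 100% = wells lacking pPAFAH enzyme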
PAFAH2 FP conf: PAFAH2 enzyme inhibitors, confirmation, biochemical, fluorescence polarization, human; shares compounds with PAFAH2 FP inh; recombinant PAFAH2, FP-rhodamine activity probe; inhibition, % at 3.39 µM; 2,300 compounds, 65% hits;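 active = mean inhibition over three repeats above a set limit taken from the earlier primary screen, cut at about 30% in these data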;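 note: inhibitor blocks binding of rhodamine activity probe so polarization falls; 0% = enzyme with DMSO and 100% = wells lacking PAFAH2 protein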
PAFAH1B3 conf FP: PAFAH1B3 enzyme inhibitors, confirmation, biochemical, fluorescence polarization, human; recombinant PAFAH1B3, FP-Rh activity-based probe; inhibition, % at 3.39 µM; 390 compounds, 30% hits; shares compounds with PAFAH1B3 FP inh; AID 493032, 2011;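 active = average inhibition over triplicate runs above the hit cutoff set in the earlier primary screen, cut at about 25% in these data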;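 note: 0% = enzyme with DMSO and 100% = wells lacking PAFAH1B3 protein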
BSA probe FL: compounds interfering with TAMRA-BSA probe, counter-screen for TCR-CD3 interaction inhibitor project, biochemical, fluorescence, TAMRA-labeled BSA. shares compounds with TCR CD3 inh. TAMRA-labeled BSA probe fluorescence counterscreen. inhibition, % at 9.4 µM. 1,200 compounds, 10% hits; in the data active = inhibition above about 23%;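 note: 0% = buffer low control and 100% = reference high control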
TCR-CD3 conf: TCR-CD3 interaction inhibitors, retest, confirmation, biochemical, fluorescence, TAMRA-labeled TCR probe. shares compounds with TCR CD3 inh. TAMRA-labeled TCR probe fluorescence binding assay. inhibition, % at 9.4 µM. 1,200 compounds, 48% hits
The depositor's hits bear a star; nt = not tested or not shown. This is a sample that favours compounds with a hit; in the whole collection about 2.7% have one here. Cut-off read from the data, not from the text of the source, unless noted: active = inhibition above about 19%; inactive = the rest.

SMILES	PAFAH1B3 FP inh	TCR CD3 inh	PAFAH2 FP inh	pPAFAH inh	PAFAH1B2 FP inh	pPAFAH FP conf	others
CC(=O)OCC(=O)Nc1ccc(SC(F)F)cc1	1	4	5	-6	5	nt
CCc1cc2cccc(C)c2nc1SCC(=O)NC1CCCC1	1	-1	-10	4	5	nt
O=C(C[C@@H]1C/C=C/CC[C@@H](Cc2ccc(F)cc2)C(=O)O[C@@H](c2ccccc2)CNC1=O)NCCO	-5	-1	1	7	18	nt
COc1ccc(Br)cc1CNc1ccc(O)cc1	13	31*	0	37*	6	10	BSA probe FL=0;TCR-CD3 conf=3
Cc1ccc(/C(N)=N/OC(=O)c2ccc3c(c2)OCO3)cc1	2	-3	25	-1	4	nt
O=C1CC(N(O)c2ccccc2)C(=O)N1c1ccc(Cl)c(Cl)c1 (stereo unspecified)	4	24*	1	49*	-3	5	BSA probe FL=6;TCR-CD3 conf=3
Cc1ccc(-n2nc3c(=O)n(CCCC(=O)NCc4ccco4)nc(C)c3c2C)cc1	-8	-1	-8	5	7	nt
COC(=O)c1ccc(CN2CCC(Oc3cccc(C(=O)N4CCOCC4)c3)CC2)cc1	3	1	1	6	-9	nt
O=C(OCn1nnc2ccccc2c1=O)c1cccs1	5	8	47*	7	6	nt	PAFAH2 FP conf=37*
CN(C)c1ncc(C2=C(Cl)C(=O)C(N3CCCC3)=C(Cl)C2=O)s1	27*	22*	29	49*	9	10	BSA probe FL=-15;TCR-CD3 conf=7
C=CCNC(=O)c1onc(CSc2ccccc2)c1C(=O)NCC=C	20	2	-1	-1	-1	nt
COc1cc([N+](=O)[O-])cc(/C=N/NC(=O)c2cc(-c3ccccc3)nc3ccccc23)c1O	-1	24*	4	36*	-8	35*	BSA probe FL=10;TCR-CD3 conf=8
Cn1c(=O)cc2c3c(c(N4CCCCC4)ccc31)C(=O)c1ccccc1-2	nt	58*	nt	54*	nt	28*	BSA probe FL=93*;TCR-CD3 conf=55*
CCCC(=Nc1ccc(N)cc1)C1=C(O)C(C(=O)OC)C(C)(C)CC1=O (stereo unspecified)	13	67*	16	40*	4	5	BSA probe FL=8;TCR-CD3 conf=8
CN(CC(=O)Nc1ccc(N2CCOCC2)cc1)CC(=O)Nc1ccc(N2CCOCC2)cc1	0	-3	4	42*	4	35*
Cc1oc(-c2ccc(F)cc2)cc1-c1nn2c(-c3ccco3)nnc2s1	nt	-2	nt	nt	nt	nt
O=C(Nc1ccc(N2CCOCC2)cc1)Nc1ccc2nc(-c3ccco3)c(-c3ccco3)nc2c1	28*	-1	3	45*	23	14	PAFAH1B3 conf FP=18
CCN(CC(=O)Nc1c(F)cccc1F)C(=O)/C=C/c1ccc2ccccc2n1	6	30*	15	40*	-1	25*	BSA probe FL=5;TCR-CD3 conf=34*
O=C(CSc1nnc(-c2ccco2)c(-c2ccco2)n1)Nc1ccccc1	10	9	42*	59*	2	21	PAFAH2 FP conf=11
COCCCN1C(=O)C(CC(=O)NC2CC2)CC(C(=O)N2CCOCC2)=C1C (stereo unspecified)	nt	-3	nt	nt	nt	nt
CCCC(=O)OCC(=O)Nc1ccc(OC(F)F)cc1	1	6	7	4	-1	nt
CC(C)C[C@H](NC(=O)C1CCCC1)C(=O)N1CCC[C@H]1C(=O)NCc1ccccc1	nt	1	nt	nt	nt	nt
O=C(COC(=O)c1ccc([N+](=O)[O-])cc1)NC12CC3CC(CC(C3)C1)C2	4	7	16	4	16	nt
COc1cccc(=O)c2c(C)n(-c3ccc(C(=O)O)cc3)c(C)c12	6	0	10	37*	2	1
CN(C)c1ccc(O)c2c1CC1CC3[C@@H](N(C)C)C(=O)C(C(N)=O)=C(O)[C@]3(O)C(=O)C1=C2O (stereo partly specified)	29*	46*	33*	53*	12	8	BSA probe FL=-7;TCR-CD3 conf=27*
SMILES	PAFAH1B3 FP inh	TCR CD3 inh	PAFAH2 FP inh	pPAFAH inh	PAFAH1B2 FP inh	pPAFAH FP conf	others
CC1CCC/C(=C\Nc2ccc(O)cc2)C1=O (stereo unspecified)	1	24*	-2	35*	0	3	BSA probe FL=2;TCR-CD3 conf=3
CCCn1nc(C(=O)N2CCN(S(=O)(=O)c3ccc(C)c(C)c3)CC2)c2ccccc2c1=O	-6	0	1	0	1	nt
CC(=O)N1CC=C2C(C#N)=C(N)C(C#N)(C#N)C(CCc3ccccc3)C2C1 (stereo unspecified)	10	7	-6	4	13	nt
COc1ccccc1CNC(=O)COC(=O)c1cc(-c2ccco2)nc2ccccc12	16	10	33*	56*	-3	18	PAFAH2 FP conf=9
O=C(COC(=O)c1ccc(Br)o1)c1ccc(S(=O)(=O)N2CCCCC2)cc1	2	9	1	5	0	nt
Cc1ccc(NC(=O)Cn2ncc(Cl)c(Cl)c2=O)cc1S(=O)(=O)N1CCCCC1	-26	-1	-5	8	-6	nt
Cc1ccc2nc(-c3ccc(NS(=O)(=O)c4c(C)n(C)c(=O)n(C)c4=O)cc3)sc2c1	3	1	1	4	-2	nt
Nc1ccc2c(c1)C/C(=C/c1ccco1)C2=O	7	22*	9	84*	-8	6	BSA probe FL=1;TCR-CD3 conf=1
N=C1/C(=C\c2ccc(-c3cccc(Cl)c3)o2)C(=O)N=C2SC=C(c3ccccc3)N12	2	-6	-15	43*	3	40*
Cn1cccc1C1C=C(c2ccc(C(C)(C)C)cc2)Nc2ncnn21 (stereo unspecified)	8	-8	2	11	15	nt
